Among the test systems are HCT-15 colon; HT29 colon; SNB-75 CNS; SNB-19 CNS; U251 CNS; PC-3 prostate; SK-MEL-5 melanoma; UACC-62 melanoma; LOX IMVI melanoma; SK-MEL-28 melanoma; SK-MEL-2 melanoma; EKVX NSCLC; SN12C renal; UO-31 renal; TK-10 renal; ACHN renal; A498 renal; CCRF-CEM leukemia; MOLT-4 leukemia; SR leukemia.
What all share (experiment): NCI-60 one-dose screen, 48 h (100 = growth as untreated, 0 = no growth, -100 = all killed)
Details in all cases: 10 µM unless noted

SMILES strings stand for the structures. This is part of a sample that, as a whole, favours compounds with a hit. Of some 83,000 tested, about 20% had one in any assay.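 48-hour exposure, single concentration, 96-well plates; percent growth endpoint where 0 means no net growth. Active: below 10.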 A number with no mark means an inactive call. Active and inactive are the calls of the source.

Consider `O=C1CCC23OC(c4ccccc4N12)C(O)C(O)C3O` (stereo not given), for which the growth is 109% in the assay with HCT-15 colon; 91.6% in the assay on HT29 colon; 113% in the assay on SNB-75 CNS; 101% in the assay on SNB-19 CNS; 105% with U251 CNS; 95.6% in the assay on PC-3 prostate. Further, the growth in the assay on SK-MEL-5 melanoma was 111%; in the assay on UACC-62 melanoma it was 98.5%; with LOX IMVI melanoma, 100%; with SK-MEL-28 melanoma, 118%; in the assay with SK-MEL-2 melanoma it was 94.7%; in the assay with EKVX NSCLC it was 107%. The growth in the assay with SN12C renal is 103%; in the assay with UO-31 renal, 86.9%; with TK-10 renal, 89.1%; in the assay on ACHN renal, 109%; in the assay with A498 renal, 104%; with CCRF-CEM leukemia it was 101%. Moreover, the growth was 98.3% in the assay on MOLT-4 leukemia and 112% in the assay with SR leukemia.

Regarding `Cn1c2ccccc2c2c(OC(=O)c3ccccc3)c3c(nc21)-c1ccccc1C3`, the growth with HCT-15 colon was 105%; in the assay with HT29 colon, 92.1%; in the assay on SNB-75 CNS it was 90.8%; with SNB-19 CNS it was 105%; in the assay with U251 CNS, 107%; with PC-3 prostate, 87.3%. In addition, the growth with SK-MEL-5 melanoma was 96.6%; in the assay on UACC-62 melanoma, 92.5%; with LOX IMVI melanoma, 88.3%; with SK-MEL-28 melanoma, 111%; in the assay on SK-MEL-2 melanoma, 81.1%; in the assay with EKVX NSCLC, 86%. Moreover, the growth is 98.1% in the assay on SN12C renal; 79.9% in the assay on UO-31 renal; 124% in the assay on TK-10 renal; 97.1% in the assay with ACHN renal; 119% in the assay on A498 renal; 98.8% in the assay with CCRF-CEM leukemia. The growth is 96.3% with MOLT-4 leukemia and 91.7% in the assay with SR leukemia.

Turning to `N#Cc1c(NC(=O)c2cccs2)[n+]([O-])c2cc(C(F)(F)F)ccc2[n+]1[O-]`, the growth in the assay on HCT-15 colon is 117%; with HT29 colon it was 107%; in the assay on SNB-75 CNS, 92.6%; with SNB-19 CNS, 106%; in the assay on U251 CNS it was 104%; in the assay on PC-3 prostate, 65.1%. For the same compound, the growth was 58% with SK-MEL-5 melanoma; 96.8% with UACC-62 melanoma; 94.7% in the assay on LOX IMVI melanoma; 120% in the assay with SK-MEL-28 melanoma; 55.8% with SK-MEL-2 melanoma; 87.1% with EKVX NSCLC. Also, the growth with SN12C renal is 108%; with UO-31 renal it was 80.5%; in the assay on TK-10 renal, 104%; in the assay on ACHN renal, 102%; with A498 renal, 123%; in the assay with CCRF-CEM leukemia, 94.7%. In addition, the growth was 75.9% in the assay with MOLT-4 leukemia and 79.8% in the assay on SR leukemia.

Take `C=C1C(=O)O[C@H]2[C@H]1CC/C(COC(=O)c1cc3ccccc3o1)=C\CC[C@@]1(C)O[C@@H]21`: the growth in the assay on HCT-15 colon was -68.6% (active); with HT29 colon, -49.6% (active); with SNB-75 CNS, 76.5%; with SNB-19 CNS it was 16.7%; with U251 CNS it was 15.4%; in the assay with PC-3 prostate it was -8.8% (active). Also, the growth in the assay with SK-MEL-5 melanoma is 7.03% (active); in the assay with UACC-62 melanoma, -37.7% (active); in the assay with LOX IMVI melanoma it was -89.3% (active); with SK-MEL-28 melanoma, -48% (active); in the assay on SK-MEL-2 melanoma, -34.7% (active); in the assay with EKVX NSCLC it was -26.4% (active). Moreover, the growth is -1.94% (active) in the assay on SN12C renal; 3.76% (active) in the assay with UO-31 renal; 39.2% in the assay on TK-10 renal; 7.04% (active) with ACHN renal; 103% with A498 renal; 1.96% (active) in the assay on CCRF-CEM leukemia. The growth in the assay with MOLT-4 leukemia was -9.79% (active); with SR leukemia it was -1.95% (active).

For `COc1ccc2c(c1)Oc1nc(N)c(C#N)c(N)c1C2Sc1ccc(O)cc1` (stereo not given), the growth in the assay on HCT-15 colon was 65.7%; with HT29 colon, 102%; in the assay with SNB-75 CNS, 89.7%; in the assay with SNB-19 CNS, 106%; in the assay on U251 CNS it was 86.5%; in the assay with PC-3 prostate, 95.9%. For the same compound, the growth is 90.3% in the assay on SK-MEL-5 melanoma; 101% in the assay with UACC-62 melanoma; 87.4% in the assay with LOX IMVI melanoma; 105% in the assay with SK-MEL-28 melanoma; 87.5% in the assay with SK-MEL-2 melanoma; 77.7% in the assay on EKVX NSCLC. Moreover, the growth in the assay with SN12C renal is 89.4%; with UO-31 renal it was 68.3%; with TK-10 renal, 98.5%; with ACHN renal, 94.2%; in the assay with A498 renal, 91.4%; in the assay with CCRF-CEM leukemia it was 16.5%. The growth in the assay on MOLT-4 leukemia is 34.7%; in the assay with SR leukemia, 13.7%.

Regarding `COC(=O)c1cc2c3c(cc(O)c2[nH]1)N(C(=O)C1Cc2cc(OC)c(OC)c(OC)c2N1)CC3CCl` (stereo not given), the growth was 1.13% (active) with HCT-15 colon; -7.58% (active) with HT29 colon; -32.9% (active) in the assay with SNB-75 CNS; -52% (active) in the assay on SNB-19 CNS; -54.9% (active) with U251 CNS; -17.1% (active) with PC-3 prostate. Further, the growth is -94.6% (active) in the assay on SK-MEL-5 melanoma; -61% (active) in the assay with UACC-62 melanoma; -94.2% (active) in the assay on LOX IMVI melanoma; -6.29% (active) in the assay on SK-MEL-28 melanoma; -43% (active) in the assay on SK-MEL-2 melanoma; -31.5% (active) in the assay with EKVX NSCLC. Further, the growth in the assay on SN12C renal is -88.9% (active); in the assay on UO-31 renal, -97.8% (active); with TK-10 renal, -89.5% (active); in the assay on ACHN renal, -56.1% (active); in the assay on A498 renal, -42.8% (active); in the assay on CCRF-CEM leukemia, 5.91% (active). For the same compound, the growth with MOLT-4 leukemia is -11.7% (active); in the assay with SR leukemia, 8.12% (active).

Regarding `C(=C\c1cn(-c2ccccc2)nc1-c1ccccc1)/c1nnc(-c2c[nH]c3ccccc23)o1`, the growth with HCT-15 colon is 69%; with HT29 colon, 39.7%; in the assay on SNB-75 CNS it was 17.6%; in the assay on SNB-19 CNS, 60.5%; with U251 CNS, 20.9%; in the assay on PC-3 prostate, 26%. The growth with SK-MEL-5 melanoma was 59.4%; with UACC-62 melanoma, 95.4%; in the assay with LOX IMVI melanoma it was 47.6%; in the assay on SK-MEL-28 melanoma, 53.2%; with SK-MEL-2 melanoma it was 86%; in the assay with EKVX NSCLC, 50.8%. Besides, the growth in the assay on SN12C renal is 27.9%; in the assay with UO-31 renal, 73.2%; in the assay on TK-10 renal, 22.8%; in the assay with ACHN renal, 40%; with A498 renal it was 109%; with CCRF-CEM leukemia, 78.8%. Moreover, the growth is 69.4% in the assay on MOLT-4 leukemia and 48.1% in the assay on SR leukemia.

The record behind these values is PubChem BioAssay (NCI).
